For 37 compounds, cell viability activity results are on record in the supplement of paper PMC9177965.

Where “and” joins values, the source holds several entries; their conditions need not be identical. Identical values can stand only once.

In test [1] the test system is HT29 RNF43 G659fs (RNF43 659mut, CRISPR-edited). Kind of test: cell viability activity relative to DMSO (negative = inhibition); higher = more viable cells (less growth inhibition). The note with it: 5 µM; 96 h. The method, then:
(§1)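 Broad Repurposing Library primary screen at a single dose of 5 uM. HT29 sg-Ctrl and HT29 RNF43 G659fs CRISPR-edited isogenic cells were seeded at 2500 cells/well in 384-well plates in duplicate and treated for 96 h. Viability was read by CellTiter-Glo and reported as % activity relative to DMSO, with MG132 as the positive control (negative = growth inhibition).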

Test [2] concerns HT29 sg-Ctrl (RNF43 wildtype). Described as above. The conditions noted are these: 5 µM; 96 h. The method, then: as §1

Take `C[C@@H](C(=O)O)c1ccc(-c2ccccc2)c(F)c1`: the cell viability activity is -68.9% in test [1] and -70.3% in test [2].

With `Nc1c2ccccc2nc2ccccc12`, the cell viability activity in test [1] is -86.1%; in test [2], -86.8%.

In the case of `CC(C)[C@H](C(=O)Nc1ccc(C(=O)NO)cc1)c1ccccc1`, the cell viability activity in test [1] is -95%; in test [2] it was -89.9%.

On to `C/C=C1\NC(=O)[C@H]2CSSCC/C=C/[C@H](CC(=O)N[C@H](C(C)C)C(=O)N2)OC(=O)[C@H](C(C)C)NC1=O`, for which the cell viability activity in test [1] is -94.9%; in test [2], -77.3%.

Consider `c1cc(Nc2cc(C3CC3)[nH]n2)nc(Nc2ccc3nc[nH]c3c2)n1`, for which the cell viability activity in test [1] is -29.4%; in test [2], -65.9%.

As for `CC[C@@]1(O)C(=O)OCc2c1cc1n(c2=O)Cc2cc3c([N+](=O)[O-])cccc3nc2-1`, the cell viability activity in test [1] is -93.9%; in test [2], -95.5%.

With `CC(NCCC(c1ccccc1)c1ccccc1)c1ccccc1` (centres undefined), the cell viability activity in test [1] is -64.5%; in test [2], -69.7%.

For the compound `COCCN1CCN(Cc2ccc(-c3n[nH]c4c3C(=O)c3c(NC(=O)NN5CCOCC5)cccc3-4)cc2)CC1`, the values for the cell viability activity in test [1] and in test [2] were -78.2% and -79.4%, respectively.

For the compound `CCCCC(=O)O[C@H]1CC[C@H]2[C@@H]3CCc4cc(O)ccc4[C@H]3CC[C@]12C`, the cell viability activity is -22.9% in test [1] and -32.5% in test [2].

For `C[C@@H](NC(=O)c1ncnc(N)c1Cl)c1ncc(C(=O)Nc2cc(C(F)(F)F)c(Cl)cn2)s1`, the cell viability activity in test [1] was -24.4%; in test [2], -29.1%.

Consider `CCCCCCOc1nsnc1C1=CCCN(C)C1`, for which the cell viability activity in test [1] is -59.1%; in test [2], -58.7%.

Take `CCS(=O)(=O)c1cccc(-c2cc(C(=O)NC3CCN(C)CC3)c(C)c3[nH]c4ncc(C)cc4c23)c1`: the cell viability activity in test [1] is -90.1%; in test [2], -85.9%.

Regarding `CN1CCc2c(c3ccccc3n2Cc2ccccc2)C1`, the cell viability activity in test [1] is -59.2%; in test [2] it was -56.9%.

As for `C=CC(=O)Nc1cccc(Nc2nc(Nc3ccc(OCCOC)cc3)ncc2F)c1`, the cell viability activity in test [1] was -33.3%; in test [2] it was -44.1%.

Take `Cc1cc(Nc2nc(N[C@@H](C)c3ncc(F)cn3)ncc2Cl)[nH]n1`: the cell viability activity in test [1] was -32.8%; in test [2], -31.6%.

For `O=C(O)[C@]1(Cc2cccc(Nc3nccs3)n2)CC[C@@H](Oc2cccc(Cl)c2F)CC1`, the cell viability activity in test [1] is -24.5%; in test [2], -24.6%.

Take `CCCC1(CCC)CCC2(CCN(CCCN(CC)CC)C2)CC1`: the cell viability activity in test [1] was -96.4%; in test [2], -95.6%.

In the case of `COc1cc2c(cc1OC)-c1cc3nc4ccccc4nc3n1C(C)(C)C2`, the figures for the cell viability activity in test [1] and in test [2] were -64.4% and -78.1%, respectively.

As to `Nc1nc(=O)n([C@H]2C[C@H](O)[C@@H](CO)O2)cc1F`, the cell viability activity in test [1] was -64.2%; in test [2], -71%.

For `Clc1ccc(COC(Cn2ccnc2)c2ccc(Cl)cc2Cl)cc1` (centres undefined), the cell viability activity in test [1] was -23.9%; in test [2], -14.6%.

Consider `COc1ccc(-c2cc3nccn3c(Nc3ncccc3C(N)=O)n2)cc1OC`, for which the results for the cell viability activity in test [1] and in test [2] were -27.9% and -32.6%, respectively.

As to `CN1CCN(S(=O)(=O)c2ccc(-c3cnc(N)c(C(=O)Nc4cccnc4)n3)cc2)CC1`, the cell viability activity in test [1] is -46.3%; in test [2], -40.9%.

On to `CCN1CCC[C@H]1CNC(=O)c1c(OC)ccc(Br)c1OC`, for which the cell viability activity in test [1] was -49.5%; in test [2], -38.6%.

Take `CC(C)c1cc(C(=O)N2Cc3ccc(CN4CCN(C)CC4)cc3C2)c(O)cc1O`: the cell viability activity in test [1] is -91.7%; in test [2] it was -88.3%.

Turning to `C=CCNC1=C2C[C@@H](C)C[C@H](OC)[C@H](O)[C@@H](C)/C=C(\C)[C@H](OC(N)=O)[C@@H](OC)/C=C\C=C(/C)C(=O)NC(=CC1=O)C2=O`, the cell viability activity was -90.1% in test [1] and -83.4% in test [2].

Turning to `CC(C)NC[C@@H](C(=O)N1CCN(c2ncnc3c2[C@H](C)C[C@H]3O)CC1)c1ccc(Cl)cc1`, the cell viability activity in test [1] is -53.6%; in test [2], -35.4%.

For `COc1ccc(CCCOC(Cn2ccnc2)c2ccc(OC)cc2)cc1` (centres undefined), the cell viability activity in test [1] was -67.2%; in test [2], -31.3%.

On to `CC(C)[C@](O)(c1ccc2cc(OC(F)F)c(OC(F)F)cc2c1)c1c[nH]nn1`, for which the results for the cell viability activity in test [1] and in test [2] were -54.8% and 9.17%, respectively.

As for `CCN(CC)CCOCCOC(=O)C(CC)(CC)c1ccccc1`, the cell viability activity was -31% in test [1] and -61.1% in test [2].

`O=C1/C(=C/c2ccccc2)C(NC2CCCCC2)c2ccccc21` (centres undefined): the cell viability activity was -91.7% in test [1] and -74.6% in test [2].

`CC1(C)CC(=O)c2c(C(F)(F)F)nn(-c3ccc(C(N)=O)c(N[C@H]4CC[C@H](OC(=O)CN)CC4)c3)c2C1`: the cell viability activity in test [1] was -89.4% and -91.3% and -87.7%; in test [2] it was -84.8% and -87.4% and -83.8%.

`C=C1CC[C@@H]2[C@](C)(CO)[C@H](O)CC[C@@]2(C)[C@@H]1C/C=C1/C(=O)OC[C@H]1O`: the values for the cell viability activity in test [1] and in test [2] were -27.5% and -0.518%, respectively.

Take `CN(C)Cc1c(C(=O)NCCOc2ccc(C(=O)NO)cc2)oc2ccccc12`: the cell viability activity in test [1] was -94.9%; in test [2], -85.2%.

As to `CCn1c(=O)c(-c2cc[nH]n2)cc2c(C)nc(N)nc21`, the cell viability activity in test [1] is -54.4%; in test [2], -42.2%.

As for `CC(C)NCCCn1c(Sc2cc3c(cc2I)OCO3)nc2c(N)ncnc21`, the cell viability activity in test [1] is -87%; in test [2], -85.8%.

On to `C[C@H]1O[C@@H](O[C@H]2[C@@H](O)C[C@H](O[C@H]3[C@@H](O)C[C@H](O[C@H]4CC[C@@]5(C)[C@H](CC[C@@H]6[C@@H]5C[C@@H](O)[C@]5(C)[C@@H](C7=CC(=O)OC7)CC[C@]65O)C4)O[C@@H]3C)O[C@@H]2C)C[C@H](O)[C@@H]1O`, for which the cell viability activity is -89.3% in test [1] and -90.8% in test [2].

Regarding `COc1ccc2c(c1)c(C1=C(c3c[nH]c4ccccc34)C(=O)NC1=O)cn2CCCN(C)C`, the results for the cell viability activity in test [1] and in test [2] were -75.2% and -88.9%, respectively.
